# Source: PubChem (National Center for Advancing Translational Sciences (NCATS))
# FLuc modulator = inhibits or activates purified firefly luciferase, miR-21 counter-screen; purified FLuc, Km substrates, luminescence inhibition; Potency, µM (series often up to 57.5 µM), inactives show at the top dose activity change, negative = inhibition, most hits filed as inhibitors; 360,000 tested, 6.9% active; AID 588342;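 note: plate controls were vehicle for no effect and reference inhibitor for full effect; nearly all actives have a fitted effect of over 55% in size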
# Target sequence (P08659 whole entry, looked up): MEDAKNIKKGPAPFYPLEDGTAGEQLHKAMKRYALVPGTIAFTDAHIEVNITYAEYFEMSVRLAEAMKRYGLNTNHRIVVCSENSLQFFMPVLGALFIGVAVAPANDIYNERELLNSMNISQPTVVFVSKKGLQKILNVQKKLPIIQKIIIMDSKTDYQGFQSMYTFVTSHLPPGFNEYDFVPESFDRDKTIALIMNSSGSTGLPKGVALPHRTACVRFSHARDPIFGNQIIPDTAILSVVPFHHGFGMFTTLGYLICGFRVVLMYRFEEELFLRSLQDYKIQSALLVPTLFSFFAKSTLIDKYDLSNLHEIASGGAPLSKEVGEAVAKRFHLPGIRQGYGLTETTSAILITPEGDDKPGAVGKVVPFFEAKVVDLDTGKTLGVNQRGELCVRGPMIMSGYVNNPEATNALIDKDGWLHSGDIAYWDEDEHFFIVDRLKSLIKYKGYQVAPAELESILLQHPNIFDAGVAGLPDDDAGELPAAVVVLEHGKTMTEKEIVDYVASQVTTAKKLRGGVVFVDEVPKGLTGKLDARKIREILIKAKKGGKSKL
#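 Biochemical qHTS of compounds, final roughly 60 µM downward over six points, against 10 nM purified firefly luciferase using Km concentrations of substrates (10 uM D-luciferin, 10 uM ATP) in Tris acetate pH 7.5 buffer; luminescence output.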
# SMN2 splice enh = increases expression of the SMN2 splice variant. HEK293 SMN2-luciferase splicing reporter, luminescence, 30-36 h. Potency, µM (titrated, usually from 46.1 µM), for the others: at the top dose activity change, positive = activation, most hits filed as activators. 210,000 tested, 2.8% active. AID 1458; note: % of control where 0% means no effect; nearly all actives have a fitted effect of over 55% in size
#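 HEK293 cells carry an SMN2 minigene-luciferase reporter in which exon 7 inclusion puts luciferase in frame. Cells were seeded at 2000 cells/well, attached for 10-12 hours, then exposed to compounds for 30-36 hours at 37C before ONE-Glo luminescence.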
# NPC1 promoter act = activates the NPC1 promoter | Huh7 NPC1 promoter luciferase reporter, 24 h | Potency, µM (titrated, usually from 9.22 µM), for the others: top-dose activation, actives largely listed as activators | 320,000 tested, 2.4% active | AID 485313; note: % of control where 0% means no effect; nearly all actives have a fitted effect of over 60% in size
#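 Stable NPC1-promoter luciferase Huh7 line; cpd (DMSO) 24 h, 37 °C, 5% CO2; Amplite luciferase reagent 10 min RT; luminescence readout. qHTS format.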
# Luc counter = Kinase-Glo luciferase inhibition (counter-screen). Q27757. Kinase-Glo luciferase, ATP luminescence, 8 min. Potency, µM (series often up to 38.3 µM), inactives show at the top dose activity change, negative = inhibition, hits mostly inhibitors. 200,000 tested, 0.28% active. AID 1379; note: % is set by controls: 0 for no effect and ±100 for the full control effect; nearly all actives have a fitted effect of over 60% in size
#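 Compound is pinned into ATP-containing buffer (10 uM ATP, imidazole pH 7.2, 7 mM MgCl2). Kinase-Glo luciferase reagent is then added. Light output is recorded following an 8-min room-temperature incubation.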
# Rab9 prom act = activates the Rab9 promoter. Huh7 Rab9 promoter-luciferase reporter, luminescence, 24 h. Potency, µM (doses to about 9.22 µM), inactives show top-dose activation, negative = inhibition, actives largely listed as activators. 320,000 tested, 2.8% active. AID 485297; note: % of control where 0% means no effect; nearly all actives have a fitted effect of over 60% in size
#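 Measured in stably transfected Huh7 cells bearing a Rab9 promoter–luciferase construct: 24 h compound treatment at 37 °C, followed by luminescence detection.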
# Numbers without * were called inactive; ? = inconclusive; . = no result given; [ ] = another dose, or the depositor's remark. Rows were chosen to be rich in hits. Some 7.3% of all compounds tested hit in one or more screens of this group. Calls come from the whole dose curve; as a rule, active = well fitted curve in the direction sought with a large enough effect; inconclusive = small, poorly fitted or top-dose-only effect, or another doubt; inactive = no such curve, though single readings can be large; an effect the other way counts as inactive or inconclusive. Potency is the fitted concentration of half-maximal effect.
SMILES,FLuc modulator,SMN2 splice enh,NPC1 promoter act,Luc counter,Rab9 prom act
CC(/C=N/NC(=O)c1cccc(F)c1)=C\c1ccccc1,2.4µM*,.,0.5µM*,.,0.4µM*
CCCN(C(=O)Cn1c(=O)oc2cc(Cl)ccc21)c1ccc(C(C)C)cc1,-2%,6%,.,.,.
CC(=O)c1cccc(S(=O)(=O)NCC2CCCCC2)c1,-1%,?,0.0005µM*,-3%,?
O=C(COc1ccc2ccc(=O)oc2c1)Nc1cccnc1,-10%,.,2%,.,-5%
O=C(Nc1nc2c(F)c(F)c(F)cc2s1)c1ccco1,6µM*,.,2.2µM*,.,2.5µM*
CN1/C(=C\C(=O)c2cccs2)C(C)(C)c2ccccc21,?,-25%,7%,-3%,0%
O=C(NCCS(=O)(=O)N1CCN(c2ccccc2F)CC1)c1ccccc1C(F)(F)F,-7%,.,.,.,.
CC(=O)Nc1ccc(NC(=O)CN2CCN(c3ccccn3)CC2)cc1,0%,.,-2%,.,-1%
Cc1cc(C)n(CC(=O)N/N=C/c2cccs2)n1,17µM*,-7%,-2%,-4%,3%
COc1ccc(Nc2nc(-c3cccs3)cs2)c(OC)c1,4.8µM*,.,?,-1%,2.2µM*
COCCN1Cc2cccc(C(=O)Nc3ccc(Cl)cc3Cl)c2C1=O,4%,-12%,.,.,.
O=c1oc2ccc(Br)cc2cc1-c1nc2ccccc2o1,2%,-1%,-3%,-7%,-5%
CCCC(=O)NCc1ccccc1Cl,-3%,0%,-2%,1%,-6%
Cc1ccc(SCCNC(=O)CN(c2ccccc2)S(=O)(=O)N(C)C)cc1,-2%,-12%,.,.,.
Cc1cc(NC(=O)NC(=O)c2cccc(OC(F)(F)C(F)F)c2)n[nH]1,-16%,5.6µM*,2.5µM*,0%,2.2µM*
COc1ccc(C(=O)O/N=C(\N)c2ccc(Cl)cc2)cc1,2.4µM*,.,3.2µM*,.,?
O=C(Nc1nnc(SCc2ccccc2)s1)C1=COCCO1,?,.,3.5µM*,.,3.5µM*
O=C(/C=C/c1ccc(OCc2ccccc2)cc1)c1cccs1,.,.,.,0%,.
O=C(N/N=C/c1ccoc1)c1ccc(Cl)cc1,?,.,1%,.,4%
CCOc1cc2sc(N3CCC(C(=O)NCCCN4CCCC4=O)CC3)nc2cc1Br,15µM*,.,15%,.,1%
Oc1cc2c(cc1O)[C@@H]1c3ccc(O)c(O)c3OC[C@]1(O)C2,.,0%,.,-3%,.
C=CCSc1nnc(NC(=O)C2=COCCO2)s1,17µM*,.,4µM*,.,2.2µM*
CN(C)c1ccc(CNC(=O)CN2C(=O)c3cccnc3Oc3ccc(Cl)cc32)cc1,1%,.,.,.,.
COC(=O)N[C@H](C[N+](=O)[O-])c1cccc(C)c1,.,6%,.,2%,.
CC(C)(C)c1ccc(-c2nc(-c3ccncc3)no2)cc1,0.95µM*,17%,0.4µM*,1%,0.45µM*
SMILES,FLuc modulator,SMN2 splice enh,NPC1 promoter act,Luc counter,Rab9 prom act
CC(=O)c1ccc(N2CCN(C(=O)c3cc4cc5cc(C)ccc5nc4s3)CC2)cc1,2%,.,.,.,.
COC(=O)c1cc2oc(C)cc2n1Cc1c(C)cc(C)cc1C,6%,14%,.,.,.
O=C(CCC1N=C2c3ccccc3N=C(SCc3cccc(F)c3)N2C1=O)NCc1cccs1 (centres undefined),0%,.,.,.,.
O=C(Nc1cccc(Br)c1)c1ccc(OC2CSC2)cc1,2.7µM*,74%,?,?,2.2µM*
Cc1ccc2oc(C(=O)N(C)Cc3ccon3)c(C)c2c1,11µM*,.,3.2µM*,.,3.5µM*
CCOc1ccc(-c2csc(NC(=O)c3ccco3)n2)cc1,12µM*,.,24%,.,?
COc1ccc(CN2C(=O)C(NC(=O)c3ccc(C)cc3)(C(F)(F)F)N=C2c2ccccc2)cc1 (centres undefined),-11%,-2%,.,.,.
Cc1cccn2c(Nc3ccccc3)c(-c3cccs3)nc12,?,5%,.,.,.
COC(=O)c1ccc(COc2ccc(-c3nnn(CC(=O)NC(C)(C)C)n3)cc2)cc1,1%,14µM*,-2%,-1%,-9%
Cc1cc2[nH]c(=O)c(=O)[nH]c2cc1S(=O)(=O)Nc1cccc(C(F)(F)F)c1,-16%,.,.,.,.
CCOc1ccccc1CNC(=O)CN(c1ccc(C)cc1)S(=O)(=O)N(C)C,0%,.,.,.,.
O=C(O)Cc1ccc(NC(=O)c2ccc(NC(=O)C3CC3)cc2)cc1,17µM*,.,-2%,.,19%
O=C(O)C1C(C(=O)O)C(C(=O)O)C1C(=O)O (centres undefined),.,-13%[9.22 µM],.,-2%[7.66 µM],.
O=C1c2ccccc2-c2nc3ccccc3cc21,2.1µM*,.,3.5µM*,.,5µM*
O=C(Nc1ccc(F)cc1F)c1cc2ccccc2oc1=O,0.76µM*,.,2µM*,.,1.8µM*
COc1cccc(NC(=O)c2ccccc2-c2ccccc2C(=O)O)c1,1%,.,-2%,.,1%
Cc1c(C(=O)Nc2ccc3c(c2)CCC3)cccc1[N+](=O)[O-],13µM*,.,?,-4%,?
CCOc1ccc(S(=O)(=O)N(CC(=O)N/N=C/c2ccc(-c3ccc([N+](=O)[O-])cc3)o2)c2ccccc2)cc1,0%,-21%,-18%,-6%,-13%
CCC(C)NC(=O)c1ccc2c(SCC(=O)O)c3c(nc2c1)CCCC3 (centres undefined),?,-10%,-1%,1%,1%
CN(C(=O)CSc1ncnc2sccc12)C1CCCCC1,13µM*,.,?,.,2.8µM*
Cc1ccc(-c2nc(-c3ccncc3)no2)cc1,1.7µM*,.,0.89µM*,.,1µM*
CCCn1nnc(NC(=O)c2ccc(Br)cc2)n1,?,14µM*,?,4%,4µM*
CCc1cc(CNC(=O)c2cc(COc3ccc(C)nc3)on2)on1,17µM*,.,?,.,?
CCOc1cccc2cc(-c3csc(NC(=O)CCC(=O)NCCN4CCCCC4C)n3)c(=O)oc12 (centres undefined),11µM*,3.2µM*,?,-11%,?
CC(C)Oc1cccc(C(=O)C2CCCN(C(=O)CCc3cnn(C)c3)C2)c1 (centres undefined),?,.,?,.,3.5µM*
SMILES,FLuc modulator,SMN2 splice enh,NPC1 promoter act,Luc counter,Rab9 prom act
CCc1cc(/C(Cc2csc(C)n2)=N/O)c(O)cc1O,0%,-63%,-1%,-3%,-16%
Cc1ccc(S(=O)(=O)N2CCCc3cc(NS(=O)(=O)c4ccc(F)cc4)ccc32)cc1,-18%,.,.,.,.
COC(=O)CNC(=S)NC(=O)c1ccc(C(C)(C)C)cc1,13µM*,2%,-1%,-2%,-2%
O=C(NCc1ccccc1)C(=O)Nc1cccc(C(=O)O)c1,0.67µM*,.,0.089µM*,.,0.32µM*
COc1cc(NC(=O)c2nc3ccccc3n(C)c2=O)cc(OC)c1OC,-20%,-2%,.,.,.
Cc1csc(NC(=O)c2ccc3c(c2)OCO3)n1,3.4µM*,.,?,.,18%
